Measured values taken from PubChem BioAssay (EPA / NIEHS).
Inconclusive results are not listed. Activity calls are given as the source filed them. Rule for the calls, unless noted: active = hit-call score of the fitted dose curve at least 0.9, where 1 is the maximum; inactive = score below 0.9.

How the values were obtained:
[1] = ACEA_ER_80hr: ACEA Biosciences xCELLigence Real-Time Cell Analysis on Estrogen Receptor Agonism for Proliferation (AID 2282667; active = hit-call score of the fitted dose curve at least 0.9, where 1 is the maximum); details: T47D proliferation, impedance (xCELLigence), 80 h
Procedure, shortened: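 Estrogen-driven proliferation is captured as electrode impedance in T47D cells 80 h after compound addition. Test articles ran at 8 concentrations, 1:4 dilutions from 100 uM final, in two replicate plates.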

[2] = APR_HepG2_CellCycleArrest_24hr: Apredica 24-hour HepG2 Assay for Cell Cycle Arrest (AID 2282905); details: imaging, actives raise or lower the signal;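 note: cell cycle arrest scored as ratio of 2N to 4N nuclear DNA content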
Procedure, shortened: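 After 24 h exposure at 0.39–200 uM in 0.5% DMSO, fixed cells received Hoechst 33342 staining. Imaging quantified per-nucleus DNA content; gain or loss fitted against DMSO controls.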

[3] = APR_HepG2_NuclearSize_24hr: Apredica 24-hour HepG2 Assay for Nuclear Size (AID 2282907); details: high-content imaging, actives raise or lower the signal
Procedure, shortened: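 Nuclear size from Hoechst 33342-stained, formaldehyde-fixed HepG2 nuclei imaged by high-content microscopy, after 24 h dosing at ten concentrations from 0.39 to 200 uM in 0.5% DMSO; gain or loss relative to DMSO baseline.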

[4] = APR_HepG2_CellLoss_24hr: Apredica 24-hour HepG2 Assay for Cell Loss (AID 2282908); details: high-content imaging;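 for AC50: fit in both directions so a hit may be cell loss or gain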
Procedure, shortened: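 Nuclei stained with Hoechst 33342 after formaldehyde fixation (3.7%) were imaged at 20x to count cells. Exposure lasted 24 hr, at ten concentrations from 0.39 to 200 uM in duplicate, with 0.5% v/v DMSO. Fit bidirectional, relative to DMSO.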

[5] = APR_HepG2_MicrotubuleCSK_24hr: Apredica 24-hour HepG2 Assay for Microtubule CSK Stabilty (AID 2282909); details: HepG2 microtubule cytoskeleton imaging, actives raise or lower the signal
Procedure, shortened: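 Fixed HepG2 cells were stained for alpha-tubulin and imaged after 24 hr exposure to ten concentrations spanning 0.39–200 uM in 0.5% DMSO. Signal change was fitted in both directions relative to DMSO; taxol was the positive control.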

[6] = APR_HepG2_MitoticArrest_24hr: Apredica 24-hour HepG2 Assay for Mitotic Arrest (AID 2282910); details: high-content imaging, actives raise or lower the signal
Procedure, shortened: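 High-content imaging of fixed HepG2 cells labeled with Hoechst 33342 and anti-phospho-histone H3, after 24 h treatment. Ten concentrations 0.39 to 200 uM in duplicate, final DMSO 0.5%; changes fitted both directions relative to DMSO.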

[7] = APR_HepG2_MitoMembPot_24hr: Apredica 24-hour HepG2 Assay for Mitochondrial Membrane Potential (AID 2282911); details: imaging, actives raise or lower the signal
Procedure, shortened: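 Mitochondrial dye uptake (MitoTracker Red CMXRos, 250 nM, 30 min pre-fixation) in HepG2 after 24 hr compound exposure, 0.39–200 uM; ArrayScan images at 20x, activity fitted in both directions relative to DMSO.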

[8] = APR_HepG2_MitoMass_24hr: Apredica 24-hour HepG2 Assay for Mitochondrial Mass (AID 2282912); details: high-content imaging, actives raise or lower the signal
Procedure, shortened: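 Endpoint is MitoTracker Red CMXRos (250 nM, 30 min, pre-fixation) intensity from 20x high-content imaging, nuclei located by Hoechst. Human HepG2 cells received ten concentrations from 0.39 to 200 uM in 0.5% DMSO for 24 hr, duplicate wells. Bidirectional fit relative to DMSO.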

[9] = APR_HepG2_CellCycleArrest_72hr: Apredica 72-hour HepG2 Assay for Cell Cycle Arrest (AID 2282914); details: high-content imaging, actives raise or lower the signal
Procedure, shortened: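 Using multiplexed high-content imaging, HepG2 nuclei stained with Hoechst 33342 (2 ug/mL) were analysed for DNA content after fixation and permeabilization. Treatment lasted 72 hr across 0.39–200 uM in duplicate with final DMSO 0.5% v/v; DMSO served as negative control.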

[10] = APR_HepG2_p53Act_24hr: Apredica 24-hour HepG2 Assay for p53 Activation (AID 2282913); details: high-content imaging, actives raise or lower the signal;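 note: p53 protein immunofluorescence averaged per cell in HepG2 with Hoechst nuclei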
Procedure, shortened: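 Following 24 hr dosing of HepG2 at 0.39–200 uM, the cells undergo formaldehyde fixation, Triton permeabilization and multiplexed antibody labeling that includes p53 (Cy5). Signal from the imaging is referenced to DMSO solvent controls.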

Measured: AC50

CN(C)C(=O)Cl
active: [1] 38.7 µM
not listed: [10]
inactive: all other assays above

Cc1ccc(N)cc1N
inactive: all assays above

CCOS(=O)(=O)OCC
inactive: all assays above

c1cc2c3c(cccc3c1)CC2
inactive: all assays above

O=[N+]([O-])c1ccccc1
inactive: all assays above

CCNc1nc(Cl)nc(NC(C)(C)C)n1
active: [1] 28 µM
not listed: [10]
inactive: all other assays above

CSC(C)(C)C=NO
not listed: [10]
inactive: all other assays above

CC(Cc1ccc(OCC(=O)O)cc1)NCC(O)c1csc(C(F)(F)F)n1 (stereo not drawn)
inactive: all assays above

Nc1ccc2ccccc2c1
active: [7] 52.5 µM | [9] 88.9 µM
inactive: all other assays above

CCCCc1ccccc1
not listed: [10]
inactive: all other assays above

O=C(O)C(Cl)Cl
not listed: [10]
inactive: all other assays above

c1nc[nH]n1
inactive: all assays above

ClC1=C(Cl)C2(Cl)C3C(Cl)C(Cl)CC3C1(Cl)C2(Cl)Cl (stereo not drawn)
inactive: [1] | [3] | [7] | [9]
active: [2] 27.8 µM | [4] 69.4 µM | [5] 156 µM | [6] 65.1 µM | [8] 48.9 µM | [10] 82.6 µM

O=[N+]([O-])c1ccc(Cl)c(Cl)c1
not listed: [10]
inactive: all other assays above

ClC(Cl)(Cl)c1ccccc1
inactive: all assays above

CCC1(c2ccccc2)C(=O)N=C(O)NC1=O (stereo not drawn)
inactive: all assays above

CCOc1ccc(C(C)(C)COCc2cccc(Oc3ccccc3)c2)cc1
active: [9] 85.5 µM
inactive: all other assays above

CCCCCCCc1ccc(O)cc1
active: [1] 0.402 µM
not listed: [10]
inactive: all other assays above

c1ccc2c(c1)Nc1ccccc1S2
active: [2] 9.76 µM | [7] 107 µM
inactive: all other assays above

CCOP(=S)(Oc1ccc([N+](=O)[O-])cc1)c1ccccc1 (stereo not drawn)
active: [4] 41.1 µM
not listed: [10]
inactive: all other assays above

CCC(C)(C)c1ccc(O)cc1
inactive: [2] | [3] | [5] | [8]
active: [1] 2.14 µM | [4] 109 µM | [6] 107 µM | [7] 100 µM | [10] 109 µM | [9] 108 µM

Cc1cccc(N)c1
inactive: all assays above

CC(C)(C)c1ccc(O)cc1
active: [1] 10.5 µM
inactive: [4] | [6] | [7] | [8] | [10]

CC(Cl)(Cl)C(=O)O
not listed: [10]
inactive: all other assays above

Cc1ccc(O)cc1C
inactive: [1] | [4] | [6] | [7] | [8] | [10]

ClC(Cl)c1ccccc1
not listed: [10]
inactive: all other assays above

Nc1cc2c3c(c1)C(c1ccccc1)=N[C@@H](NC(=O)c1cccnc1)C(=O)N3CC2
not listed: [10]
inactive: all other assays above

CCCCN(CCCC)SN(C)C(=O)Oc1cccc2c1OC(C)(C)C2
active: [2] 48.4 µM | [4] 98 µM | [6] 79.2 µM | [8] 92.7 µM | [9] 23.3 µM
inactive: [1] | [3] | [5] | [7]

O=P(Oc1ccccc1)(Oc1ccccc1)Oc1ccccc1
active: [2] 83.5 µM | [4] 63.2 µM | [5] 83 µM | [6] 67.5 µM | [10] 67.6 µM | [9] 75.5 µM
inactive: [1] | [3] | [7] | [8]

O=C(O)C1C(C(=O)O)C2(Cl)C(Cl)=C(Cl)C1(Cl)C2(Cl)Cl (stereo not drawn)
inactive: all assays above

CCCN(CCC)c1c([N+](=O)[O-])cc(C(C)C)cc1[N+](=O)[O-]
inactive: [1] | [3] | [5] | [6]
active: [2] 49 µM | [4] 32.6 µM | [7] 55.2 µM | [8] 42.9 µM | [10] 52.9 µM | [9] 35.4 µM

Nc1ccc(Cl)cc1
inactive: all assays above

CCN(CC)c1ccccc1
inactive: all assays above

[N-]=[N+]=[N-]
inactive: all assays above

COCCOCCO
not listed: [10]
inactive: all other assays above

Cc1ccc([N+](=O)[O-])cc1C
not listed: [10]
inactive: all other assays above
